# Test results as given in PMC10726135, “HNF4α isoforms regulate the circadian balance between carbohydrate and lipid metabolism in the liver”.
# Whole data set: some 18,000 sequences, median “log2 normalized intensity” near 0.39, cut for the highest 2% near 6.6. The list comes from a sample in which the highest values are over-represented; it also holds similar and randomly drawn sequences.
# Biological target: T1, HNF4alpha2 (COS-7 nuclear extract) (Homo sapiens, UniProt P41235 1-474)
# T1 sequence: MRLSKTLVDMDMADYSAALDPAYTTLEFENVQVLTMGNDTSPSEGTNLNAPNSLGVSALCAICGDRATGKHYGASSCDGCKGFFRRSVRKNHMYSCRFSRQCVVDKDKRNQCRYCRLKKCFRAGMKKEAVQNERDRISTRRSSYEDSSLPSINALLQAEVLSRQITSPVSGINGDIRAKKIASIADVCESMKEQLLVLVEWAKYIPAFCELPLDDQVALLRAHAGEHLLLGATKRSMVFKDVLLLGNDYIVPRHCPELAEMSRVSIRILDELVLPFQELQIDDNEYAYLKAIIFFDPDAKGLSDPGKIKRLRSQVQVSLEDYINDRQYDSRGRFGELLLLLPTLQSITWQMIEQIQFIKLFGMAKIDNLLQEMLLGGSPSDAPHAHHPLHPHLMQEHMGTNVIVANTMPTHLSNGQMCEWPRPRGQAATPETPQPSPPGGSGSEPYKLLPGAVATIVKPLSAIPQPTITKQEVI
# Assay: protein-binding microarray; COS-7 nuclear extract on double-stranded Agilent 4x180k PBM; binding buffer, salt, pH and temperature not given in the material; high values mean tight binding
# Conditions: chain copies: 2; label: 3' end of strand 1 on the slide; dsDNA, one strand shown
# Procedure, shortened: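 A human HNF4α isoform was expressed in COS-7 cells by transient CaPO4 transfection, and nuclear extracts were prepared. These were applied to a custom Agilent SurePrint G3 4x180k array carrying ~44,000 test sequences in quadruplicate as double-stranded ~60-nt oligonucleotides, and an Agilent G2565CA scanner imaged bound HNF4α at 2-µm resolution. The background-corrected, normalized gProcessedSignal from Agilent software was used as the binding signal.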
row,Sequence,binding signal [log2 normalized intensity]
1,ATGTTGGGCAACTACCTCAAAGTTTTGTTAGCCTAGGGAGATTAGAGTATCGGTCGA,0.0615
2,GATGTTCGTTTGGATCGCTTGGCTCAGGCCGCCTAGGGAGATTAGAGTATCGGTCGA,-0.819
3,AAGAAAAGCCTTGTGGCAGTGAGAACAGGTGCCTAGGGAGATTAGAGTATCGGTCGA,0.143
4,GTAACCTTTGCCCCCCAAGTTGAAGCCATCGCCTAGGGAGATTAGAGTATCGGTCGA,5.16
5,GGTCTCCTTGCCCCACCCCCCACCCCAGAAGCCTAGGGAGATTAGAGTATCGGTCGA,6.86
6,TCTGGGATGTTGGGAGGAGTGGACTTTGATGCCTAGGGAGATTAGAGTATCGGTCGA,5.99
7,ACTGCTCCAGTGGACATTGGCCCTTTGACCGCCTAGGGAGATTAGAGTATCGGTCGA,5.99
8,GGAGGAGCTGTTTGACATCCAAAGTTTCCTGCCTAGGGAGATTAGAGTATCGGTCGA,0.813
9,TGTAATAAGGAGTTGTGTGATAAGGAGGGCGCCTAGGGAGATTAGAGTATCGGTCGA,0.534
10,CTATCTGCCTGCAGGAGAGAGCAAAGTCCAGCCTAGGGAGATTAGAGTATCGGTCGA,7.16
11,GCTATCTTATCTTTGACCTTACCAGCCCACGCCTAGGGAGATTAGAGTATCGGTCGA,2.3
12,CCTCCAGGGAGGGGAGAGGGGGTTAAAGGTGCCTAGGGAGATTAGAGTATCGGTCGA,1.22
13,TCAGAAACAGGAATTCAAAGGTGCAAAGGTGCCTAGGGAGATTAGAGTATCGGTCGA,2.06
14,TCTTATGTCCCTCCTGACCTTTGGACTTGAGCCTAGGGAGATTAGAGTATCGGTCGA,10.3
15,TAAGTCACTGGGCTGATGACCTTTGACTGAGCCTAGGGAGATTAGAGTATCGGTCGA,7.08
16,TTGCACCAGTTTCTCAACAGACCCCTGAATGCCTAGGGAGATTAGAGTATCGGTCGA,2.27
17,CAGAACAAAGTCCAGTAAGGACAGTTCCAGGCCTAGGGAGATTAGAGTATCGGTCGA,2.29
18,AACTCTCAGTTTGGCTCTTATGTCCCTCCTGCCTAGGGAGATTAGAGTATCGGTCGA,1.35
19,CCTTATGACGGACAAAGGGCTCTCTCACCAGCCTAGGGAGATTAGAGTATCGGTCGA,-0.701
20,AGAGCCTAGTTCATTGCAATTACTCAATAAGCCTAGGGAGATTAGAGTATCGGTCGA,-0.91
21,CTGACAAGTATCTCGGTCAAACCTTTGACCGCCTAGGGAGATTAGAGTATCGGTCGA,5.77
22,AAGTCCAGTCTTATCTGAGACTCAAGGCAAGCCTAGGGAGATTAGAGTATCGGTCGA,-0.968

row,Sequence,binding signal [log2 normalized intensity]
1,AAGTATCTCGGTCAAACCTTTGACCCTTTAGCCTAGGGAGATTAGAGTATCGGTCGA,6.7
2,CATGGGCTGTCACCTTTACCCCCACTCTCCGCCTAGGGAGATTAGAGTATCGGTCGA,4.46
3,CATACTTCTTCCTGTTTGACCTTCGAACCCGCCTAGGGAGATTAGAGTATCGGTCGA,9.59
4,GGGCTGAGGATGAGGACTTTGGTCTTATTAGCCTAGGGAGATTAGAGTATCGGTCGA,3.74
5,GGCTTGTACCTTGACCTTCTCTGTTAACCCGCCTAGGGAGATTAGAGTATCGGTCGA,4.27
6,AACCTTCATCTCTCTTTGTTGACATCTGCTGCCTAGGGAGATTAGAGTATCGGTCGA,0.528
7,AGATTACTTCAAGGCTGGAGTTCACTCCCAGCCTAGGGAGATTAGAGTATCGGTCGA,-0.354
8,GCCATGGACTGCTGACCTTTGAACCCTGAGGCCTAGGGAGATTAGAGTATCGGTCGA,10.1
9,TGCTCAGGGAGAAGCAAATATGTGTCCTCTGCCTAGGGAGATTAGAGTATCGGTCGA,0.314
10,GGGGAGGGCATGGACTTTGGAATTAAGGAGGCCTAGGGAGATTAGAGTATCGGTCGA,5.45
11,AGTGAAGGTTCAGTGAAGTAGTGTGTATGAGCCTAGGGAGATTAGAGTATCGGTCGA,2.27
12,ACTGCTTACCCTGCAGTGTGACCTTTGCCTGCCTAGGGAGATTAGAGTATCGGTCGA,7.83
13,CCTTTTATTTTCTTATCTGCCTAGGCATTTGCCTAGGGAGATTAGAGTATCGGTCGA,1.33
14,TATCTTCTTTCAGTGTTGACCTTTGAACATGCCTAGGGAGATTAGAGTATCGGTCGA,8.83
15,CTTTGCCCCCAGCCTCTCACAGTAGCCCAGGCCTAGGGAGATTAGAGTATCGGTCGA,4.6
16,TGGCACCTGAAGCTGCCCTTTGCACATGCCGCCTAGGGAGATTAGAGTATCGGTCGA,4.08
17,TAGACCAGCCAATTCTACTGGAAGTAGGTAGCCTAGGGAGATTAGAGTATCGGTCGA,0.854
18,TCCCTCTGCTCCCCTGGCCTCACCCTTGTCGCCTAGGGAGATTAGAGTATCGGTCGA,2.72
19,AGTATCATGTTGGCATTCCAGGATGAAGGAGCCTAGGGAGATTAGAGTATCGGTCGA,0.674
20,CCTTGCACTATTGACCCAGTGAAACAACACGCCTAGGGAGATTAGAGTATCGGTCGA,1.65
21,GGCCAGGTGGGCTGCTCCCAGTGCCCTTTGGCCTAGGGAGATTAGAGTATCGGTCGA,3.73
